# Experimental data reported in the supplement of paper PMC4466140.
# Target: AgAbp1
# Test: SPOT peptide array binding signal intensity (averaged, normalized) (arbitrary units (background-subtracted, floor 0; scale differs between SH3 domains)); higher = stronger binding of the SH3 domain to the peptide
# In short: (§1)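 Binding signal refers to normalized, background-subtracted spot intensity averaged over replicates, expressed in arbitrary units that differ between domains. GST-fused SH3 domains from four yeast species were incubated at 10 μg/ml overnight at 4°C on cellulose membranes of synthetic 15-mer peptides with cysteines replaced by serines. Bound protein was detected with anti-GST antibody, an HRP anti-mouse secondary and luminol, and quantified with Genespotter.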
row,Binder,SPOT peptide array binding signal intensity
1,APKHAPPPVPNETDN,≤ 0

# Target: AgBbc1
# Test: as above
# In short: as §1
row,Binder,SPOT peptide array binding signal intensity
1,APKHAPPPVPNETDN,≤ 0

# Target: AgBem1-D1
# Test: as above
# In short: as §1
row,Binder,SPOT peptide array binding signal intensity
1,APKHAPPPVPNETDN,≤ 0

# Target: AgBzz1-D1
# Test: as above
# In short: as §1
row,Binder,SPOT peptide array binding signal intensity
1,APKHAPPPVPNETDN,72

# Target: AgBzz1-D2
# Test: as above
# In short: as §1
row,Binder,SPOT peptide array binding signal intensity
1,APKHAPPPVPNETDN,≤ 0

# Target: AgCyk3
# Test: as above
# In short: as §1
row,Binder,SPOT peptide array binding signal intensity
1,APKHAPPPVPNETDN,≤ 0

# Target: AgFus1
# Test: as above
# In short: as §1
row,Binder,SPOT peptide array binding signal intensity
1,APKHAPPPVPNETDN,≤ 0

# Target: AgHof1
# Test: as above
# In short: as §1
row,Binder,SPOT peptide array binding signal intensity
1,APKHAPPPVPNETDN,≤ 0

# Target: AgHse1
# Test: as above
# In short: as §1
row,Binder,SPOT peptide array binding signal intensity
1,APKHAPPPVPNETDN,≤ 0

# Target: AgLsb1
# Test: as above
# In short: as §1
row,Binder,SPOT peptide array binding signal intensity
1,APKHAPPPVPNETDN,≤ 0

# Target: AgLsb4
# Test: as above
# In short: as §1
row,Binder,SPOT peptide array binding signal intensity
1,APKHAPPPVPNETDN,≤ 0

# Target: AgMyo5
# Test: as above
# In short: as §1
row,Binder,SPOT peptide array binding signal intensity
1,APKHAPPPVPNETDN,1790

# Target: AgNbp2
# Test: as above
# In short: as §1
row,Binder,SPOT peptide array binding signal intensity
1,APKHAPPPVPNETDN,≤ 0

# Target: AgRvs167
# Test: as above
# In short: as §1
row,Binder,SPOT peptide array binding signal intensity
1,APKHAPPPVPNETDN,≤ 0

# Target: AgSho1
# Test: as above
# In short: as §1
row,Binder,SPOT peptide array binding signal intensity
1,APKHAPPPVPNETDN,≤ 0

# Target: AgSla1-D1-D2
# Test: as above
# In short: as §1
row,Binder,SPOT peptide array binding signal intensity
1,APKHAPPPVPNETDN,≤ 0

# Target: AgSla1-D3
# Test: as above
# In short: as §1
row,Binder,SPOT peptide array binding signal intensity
1,APKHAPPPVPNETDN,2.5

# Target: CaAbp1-D1
# Test: as above
# In short: as §1
row,Binder,SPOT peptide array binding signal intensity
1,APKHAPPPVPNETDN,≤ 0

# Target: CaAbp1-D2
# Test: as above
# In short: as §1
row,Binder,SPOT peptide array binding signal intensity
1,APKHAPPPVPNETDN,≤ 0

# Target: CaBbc1
# Test: as above
# In short: as §1
row,Binder,SPOT peptide array binding signal intensity
1,APKHAPPPVPNETDN,0.25

# Target: CaBem1-D1
# Test: as above
# In short: as §1
row,Binder,SPOT peptide array binding signal intensity
1,APKHAPPPVPNETDN,≤ 0

# Target: CaBzz1-D1
# Test: as above
# In short: as §1
row,Binder,SPOT peptide array binding signal intensity
1,APKHAPPPVPNETDN,992

# Target: CaBzz1-D2
# Test: as above
# In short: as §1
row,Binder,SPOT peptide array binding signal intensity
1,APKHAPPPVPNETDN,115

# Target: CaCyk3
# Test: as above
# In short: as §1
row,Binder,SPOT peptide array binding signal intensity
1,APKHAPPPVPNETDN,≤ 0

# Target: CaFus1
# Test: as above
# In short: as §1
row,Binder,SPOT peptide array binding signal intensity
1,APKHAPPPVPNETDN,≤ 0

# Target: CaHof1
# Test: as above
# In short: as §1
row,Binder,SPOT peptide array binding signal intensity
1,APKHAPPPVPNETDN,≤ 0

# Target: CaHse1
# Test: as above
# In short: as §1
row,Binder,SPOT peptide array binding signal intensity
1,APKHAPPPVPNETDN,1.75

# Target: CaLsb1
# Test: as above
# In short: as §1
row,Binder,SPOT peptide array binding signal intensity
1,APKHAPPPVPNETDN,≤ 0

# Target: CaLsb4
# Test: as above
# In short: as §1
row,Binder,SPOT peptide array binding signal intensity
1,APKHAPPPVPNETDN,≤ 0

# Target: CaMyo5
# Test: as above
# In short: as §1
row,Binder,SPOT peptide array binding signal intensity
1,APKHAPPPVPNETDN,110

# Target: CaNbp2
# Test: as above
# In short: as §1
row,Binder,SPOT peptide array binding signal intensity
1,APKHAPPPVPNETDN,≤ 0

# Target: CaRvs167
# Test: as above
# In short: as §1
row,Binder,SPOT peptide array binding signal intensity
1,APKHAPPPVPNETDN,≤ 0

# Target: CaRvs167-3
# Test: as above
# In short: as §1
row,Binder,SPOT peptide array binding signal intensity
1,APKHAPPPVPNETDN,≤ 0

# Target: CaSho1
# Test: as above
# In short: as §1
row,Binder,SPOT peptide array binding signal intensity
1,APKHAPPPVPNETDN,≤ 0

# Target: CaSla1-D1-D2
# Test: as above
# In short: as §1
row,Binder,SPOT peptide array binding signal intensity
1,APKHAPPPVPNETDN,≤ 0

# Target: CaSla1-D3
# Test: as above
# In short: as §1
row,Binder,SPOT peptide array binding signal intensity
1,APKHAPPPVPNETDN,≤ 0

# Target: ScAbp1
# Test: as above
# In short: as §1
row,Binder,SPOT peptide array binding signal intensity
1,APKHAPPPVPNETDN,≤ 0
